A selection: hits, their analogues and other compounds. The true share with any hit is near 19%.
HT1080-NT tox – kills 2HG-producing HT-1080-NT fibrosarcoma cells. HT-1080-NT fibrosarcoma viability, CellTiter-Glo ATP luminescence, 48 h. AID 686970. actives 1.6% (n = 360,000). Potency, µM (titrated, usually from 46.1 µM), hits mostly cytotoxic;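 also: NT is the 2HG producing partner of a matched IDH1 knockdown line; nearly all actives have a fitted effect of over 55% in size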
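HT-1080-NT fibrosarcoma cells (2HG-overproducing), 750 cells/well in RPMI with 5% FBS, dosed after 2 h and incubated 48 h at 37C. CellTiter-Glo luminescence normalized to DMSO and no-cell wells; concentration-response curves fitted and classed.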
HT1080 IDH1KD tx – HT-1080 IDH1 knockdown cell toxicity (counter line); HT-1080 IDH1 knockdown viability, ATP luminescence, 48 h; AID 686971; Potency, µM (titrated, usually from 46.1 µM), most hits filed as cytotoxic; actives 2% (n = 360,000)
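IDH1KD HT-1080 cells, 750/well, RPMI + 5% FBS; compound pinned after 2 h settling; 48 h, 37 °C; CellTiter-Glo luminescence; % activity normalised to DMSO and no-cell wells; curves fitted, classed by r2 and efficacy.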
DT40 TDP1 CPT – growth inhibition of DT40 Tdp1-/-;hTDP1 cells with camptothecin (screen for TDP1 inhibitors); chicken DT40 Tdp1-/-;hTDP1 cells + 20 nM CPT, ATP luminescence, 48 h; Potency, µM (titrated, usually from 46.2 µM), most hits filed as inhibitors; actives 12% (n = 420,000); also: nearly all actives have a fitted effect of over 55% in size
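Chicken DT40 Tdp1-/- cells complemented with human TDP1, 400 cells/well, exposed to compounds plus 20 nM camptothecin for at least 48 h at 37 C; viability read as ATP content by CellTiter-Glo luminescence.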
KB-V1 cytotox – kills drug-selected multidrug resistant KB-V1 cells | KB-V1 MDR cells viability, CellTiter-Glo, 72 h | actives 3.4% (n = 400,000) | Potency, µM (top dose mostly 46.1 µM), hits mostly cytotoxic; also: nearly all actives have a fitted effect of over 60% in size
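KB-V1 cells (P-gp-expressing MDR subline of KB-3-1) in phenol-red-free DMEM with 10% FBS were exposed to library compounds over a concentration series for 72 h at 37 degrees C. Viability read by CellTiter-Glo luminescence; concentration-effect curves fitted after normalization.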
TDP1 cell noCPT – qHTS for Inhibitors of human tyrosyl-DNA phosphodiesterase 1 (TDP1): qHTS in cells in absence of CPT; actives 15% (n = 420,000); DT40 Tdp1-/- hTDP1 cells, no CPT, ATP luminescence, 48 h; Potency, µM (series often up to 46.2 µM), usual class: inhibitors; also: nearly all actives have a fitted effect of over 55% in size
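Stably hTDP1-transfected Tdp1-null chicken DT40 cells were treated with library compounds minus camptothecin and grown for at least 48 hr at 37 °C, after which cellular ATP was quantified by luminescence.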
KB-3-1 cytotox – KB-3-1 parental cell cytotoxicity; AID 1347075; Potency, µM (top dose mostly 46.1 µM), actives largely listed as cytotoxic; actives 1.4% (n = 400,000); KB-3-1 viability, CellTiter-Glo ATP luminescence, 72 h; also: nearly all actives have a fitted effect of over 60% in size
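Parental KB-3-1 adenocarcinoma cells in phenol-red-free DMEM with 10% FBS were pin-treated with compounds at several concentrations, incubated 72 h at 37 °C, and viability read by CellTiter-Glo luminescence; concentration-effect curves were fitted after normalization.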
Of the large screens only hits and unclear results are named; the others gave an inactive call. Calls follow the shape of the dose curve; as a rule, active = well fitted curve in the direction sought with a large enough effect; inconclusive = small, poorly fitted or top-dose-only effect, or another doubt; inactive = no such curve, though single readings can be large; an effect the other way counts as inactive or inconclusive.

COc1cc(/C=N/N=C(\N)c2nonc2N)cc(OC)c1O	TDP1 cell noCPT inconclusive
O=C(C[C@@H]1C/C=C/CC[C@H](Cc2ccc(F)cc2)C(=O)OCCNC1=O)N[C@H](CO)Cc1ccccc1	DT40 TDP1 CPT 20.6µM, TDP1 cell noCPT 11.6µM
Cn1cnc([N+](=O)[O-])c1Sc1nc2ccccc2[nH]1	HT1080-NT tox inconclusive, HT1080 IDH1KD tx 18µM, DT40 TDP1 CPT 10µM, TDP1 cell noCPT 18µM
COc1ccc(CNC(=O)c2ccc3c(c2)N(Cc2ccccc2F)C(=O)c2ccccc2S3=O)cc1 (stereo unspecified)	TDP1 cell noCPT inconclusive (no result: HT1080-NT tox, HT1080 IDH1KD tx)
CCOc1ccc(N=Cc2ccc(N(C)C)cc2)c(O)c1	DT40 TDP1 CPT 14.6µM, KB-V1 cytotox inconclusive, TDP1 cell noCPT 7.31µM, KB-3-1 cytotox inconclusive
COc1ccc(-c2cn3nc(SCC(=O)Nc4ccccc4F)ccc3n2)cc1	DT40 TDP1 CPT inconclusive, TDP1 cell noCPT inconclusive (no result: HT1080-NT tox, HT1080 IDH1KD tx)
COc1ccc(N2CCN(C(=O)c3ccc(Cn4c(=S)[nH]c5ccc(N6CCOCC6)cc5c4=O)cc3)CC2)cc1	DT40 TDP1 CPT 23µM, KB-V1 cytotox inconclusive, TDP1 cell noCPT 18µM
Cc1ccc(-n2c(SCC(=O)N3CCCCC3)nc(O)c(Cc3ccccc3)c2=O)cc1	DT40 TDP1 CPT inconclusive, TDP1 cell noCPT 11.6µM
CCCC(O)(CCN1CCOCC1)c1ccc(Cl)cc1 (stereo unspecified)	none
CC(C)CNS(=O)(=O)c1cc(C(=O)OCC(=O)c2ccc3c(c2)OCCO3)c(Cl)cc1Cl	TDP1 cell noCPT inconclusive
CC(C)c1ccc(CNC(=O)C2(C)CCCN2C)cc1 (stereo unspecified)	none
COc1ccccc1C1CCN(Cc2c(C)[nH]c3ccccc23)CC1	DT40 TDP1 CPT 4.61µM, KB-V1 cytotox inconclusive, TDP1 cell noCPT 5.8µM
O=C(NC(c1ccccc1)c1ccc2ccccc2n1)C1CCN(CCOc2ccc(Cl)cc2)CC1 (stereo unspecified)	HT1080-NT tox 3.7µM, HT1080 IDH1KD tx 4.1µM, DT40 TDP1 CPT 23µM, KB-V1 cytotox inconclusive, TDP1 cell noCPT 16µM, KB-3-1 cytotox inconclusive
COc1ccc(NC(=O)c2sc3nc(C)c(C(=O)Nc4ccc(C)cc4C)c(-c4sccc4C)c3c2N)cc1	none (no result: HT1080-NT tox, HT1080 IDH1KD tx)
COc1ccc(C(C)(NC(C)=O)c2nc(-c3ccccc3OC)cs2)cc1 (stereo unspecified)	DT40 TDP1 CPT 18.4µM, TDP1 cell noCPT 11.6µM
O=C(c1ccc(Cn2c(=S)[nH]c3cc4c(cc3c2=O)OCO4)cc1)N1CCN(c2ccccc2)CC1	DT40 TDP1 CPT inconclusive, TDP1 cell noCPT 23µM
Cc1ccc(CNC(=O)c2sc3ncnc(N(C)C4CCCCC4)c3c2C)cc1	DT40 TDP1 CPT inconclusive, TDP1 cell noCPT 26µM, KB-3-1 cytotox inconclusive (no result: HT1080-NT tox, HT1080 IDH1KD tx)
C[C@H](CO)N1C[C@H](C)[C@@H](CN(C)S(C)(=O)=O)Oc2ccc(NS(=O)(=O)c3cn(C)cn3)cc2C1=O	KB-3-1 cytotox inconclusive
O=C(CN(C1CC1)S(=O)(=O)c1ccc(S(=O)(=O)N2CCCCCC2)cc1)Nc1ccccc1	HT1080-NT tox inconclusive, HT1080 IDH1KD tx inconclusive
COc1ccc(CCNC(=O)CC(C)(C)CC2=NS(=O)(=O)c3ccccc3N2)cc1OC	none
CC(C)OCCCN1CN(S(=O)(=O)c2ccccc2)c2nc3ccccc3nc21	TDP1 cell noCPT inconclusive
CN(Cc1cnn(-c2ccc(F)cc2)c1)C(=O)[C@H]1O[C@@H](n2ccc(=O)[nH]c2=O)[C@H](O)[C@@H]1O	none
CC(C)(C)OC(=O)N1CCC(c2c(C(=O)NC3CC3)cnn2-c2ccccc2)CC1	HT1080-NT tox inconclusive
Cc1[nH]c(C)c(S(=O)(=O)NCc2ccc(F)cc2)c1C(=O)N1CCCC1	none

Compound activity deposited in PubChem BioAssay by National Center for Advancing Translational Sciences (NCATS).
